Screening results: PubChem, The Scripps Research Institute Molecular Screening Center
A selection: hits, their analogues and other compounds. The true share with any hit is near 3.5%.
GPR151 ag – human GPR151 activation; activation, % at 11.2 µM; 1% of 650,000 active; PathHunter beta-arrestin GPR151 cells, luminescence; Q8TDV0; in the data active means activation above about 4.9%
TEAD-YAP block – TEAD-YAP interaction inhibition; HEK-TIYL cells, TEAD-Gal4/YAP UAS-luciferase luminescence; inhibition, % at 9.12 µM; 1.4% of 640,000 active; AID 1259422; in the data active means inhibition above about 32%
MITF inh – inhibitors of human MITF. 0.91% of 650,000 active. inhibition, % at 2.6 µM. AID 1259374. AlphaScreen MITF homodimerization, bead proximity signal. O75030; in the data active means inhibition above about 50%
Target sequence (O75030 whole entry, looked up): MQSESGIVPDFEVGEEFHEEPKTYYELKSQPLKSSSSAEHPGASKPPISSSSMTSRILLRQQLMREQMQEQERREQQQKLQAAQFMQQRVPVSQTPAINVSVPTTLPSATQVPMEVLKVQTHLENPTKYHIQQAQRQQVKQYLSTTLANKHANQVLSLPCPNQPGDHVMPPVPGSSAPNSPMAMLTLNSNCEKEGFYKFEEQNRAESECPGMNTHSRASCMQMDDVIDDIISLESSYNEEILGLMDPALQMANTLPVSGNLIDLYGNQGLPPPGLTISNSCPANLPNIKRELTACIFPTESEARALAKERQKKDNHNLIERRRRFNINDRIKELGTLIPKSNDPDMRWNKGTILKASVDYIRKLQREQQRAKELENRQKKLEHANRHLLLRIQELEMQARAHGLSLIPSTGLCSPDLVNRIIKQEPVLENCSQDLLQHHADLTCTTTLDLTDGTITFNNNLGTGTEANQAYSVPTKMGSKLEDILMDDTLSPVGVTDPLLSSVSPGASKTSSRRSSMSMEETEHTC
FBW7 activator – human FBW7 E3 ligase activation, primary screen | Q969H0 | AlphaScreen FBW7–phospho-cyclin E peptide binding, activator screen | normalized activity (activation), % at 26.1 µM | 0.13% of 650,000 active | AID 1259310; in the data active means normalized activity above about 1.9%;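 further: purified mutant Fbw7 with reduced substrate affinity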
A number is an active result; ! = not active in a repeat.

How did NC(=O)c1cnn(-c2ccnc(NC(=O)Cc3ccc4c(c3)OCO4)c2)c1 do in these assays?
GPR151 ag: inactive; TEAD-YAP block: 45; MITF inh: inactive; FBW7 activator: inactive

Results for Oc1ccccc1CNc1ccc2c(c1)OCCO2 ?
GPR151 ag: inactive; TEAD-YAP block: inactive; MITF inh: inactive; FBW7 activator: inactive

Results for COc1cc2ccccc2cc1C(=O)Nc1ccccc1-c1nc2ccccc2[nH]1 ?
GPR151 ag: inactive; TEAD-YAP block: inactive; MITF inh: inactive; FBW7 activator: 2.6

Results for O=C(COc1ccccc1)NCc1nnc2n1CCN(Cc1ccc3c(c1)CCO3)CC2 ?
GPR151 ag: inactive; TEAD-YAP block: inactive; MITF inh: inactive; FBW7 activator: inactive

How did Cc1cc(Br)ccc1OCC(=O)Nc1cccc([N+](=O)[O-])c1 do in these assays?
GPR151 ag: inactive; TEAD-YAP block: inactive; MITF inh: inactive; FBW7 activator: inactive

Results for COc1cc(C2C(C#N)=C(N)Oc3n[nH]c(C)c32)ccc1OCC(=O)NCc1ccccc1 (stereo not given) ?
GPR151 ag: inactive; TEAD-YAP block: inactive; MITF inh: inactive; FBW7 activator: inactive

What do the screens show for `Cc1cc(C(=O)NNC(=S)NCC2CCCO2)no1` (stereo not given)?
GPR151 ag: inactive; TEAD-YAP block: inactive; MITF inh: inactive; FBW7 activator: inactive

What do the screens show for `Cc1ccc(CN[C@H]2C[C@H]3C(=O)N[C@@H](Cc4ccc(O)cc4)C(=O)N3C2)c(C)c1`?
GPR151 ag: inactive; TEAD-YAP block: inactive; MITF inh: inactive; FBW7 activator: inactive

What do the screens show for `Cc1cccc(NC(=O)c2sc3nc(C)cc(C)c3c2N)n1`?
GPR151 ag: inactive; TEAD-YAP block: 84; MITF inh: inactive; FBW7 activator: inactive

How did CCc1c(C)sc(NC(=O)C2C3C=CC(C3)C2C(=O)O)c1C(=O)OC(C)C (stereo not given) do in these assays?
GPR151 ag: inactive; TEAD-YAP block: 63.7; MITF inh: inactive; FBW7 activator: inactive

How did COc1cccc(C2C3=C(CC(c4ccc(C)cc4)CC3=O)Nc3ccccc3N2C(=O)CCC(=O)O)c1 (stereo not given) do in these assays?
GPR151 ag: inactive; TEAD-YAP block: inactive; MITF inh: inactive; FBW7 activator: inactive

How did Cc1ccc2nc(/C(C#N)=C/c3ccccc3OC(=O)c3ccccc3)[nH]c2c1 do in these assays?
GPR151 ag: inactive; TEAD-YAP block: 51.7; MITF inh: inactive; FBW7 activator: inactive

How did C=CCn1c2ccccc2c2nnc(SCC(=O)N3CCOCC3)nc21 do in these assays?
GPR151 ag: inactive; TEAD-YAP block: inactive; MITF inh: inactive; FBW7 activator: inactive

How did Cc1ccc(C(=O)c2sc3nc4c(cc3c2N)CCC4)c(C)c1 do in these assays?
GPR151 ag: inactive; TEAD-YAP block: inactive; MITF inh: inactive; FBW7 activator: 2.0

How did CC(=O)Nc1sc2c(c1C(N)=O)CCN(C(C)=O)C2 do in these assays?
GPR151 ag: inactive; TEAD-YAP block: inactive; MITF inh: inactive; FBW7 activator: inactive

How did COc1ccc(Cl)cc1C(=O)Nc1ccc(Nc2cc(-n3cccn3)ncn2)cc1 do in these assays?
GPR151 ag: inactive; TEAD-YAP block: inactive; MITF inh: inactive; FBW7 activator: inactive

How did O=C1NC(=Nc2ccc(O)cc2)S/C1=C\c1ccccc1F do in these assays?
GPR151 ag: inactive; TEAD-YAP block: 43; MITF inh: inactive; FBW7 activator: inactive

How did c1cc(-n2cnc(N3CCOCC3)n2)ccc1Nc1ncc2ccc(-c3cn[nH]c3)cc2n1 do in these assays?
GPR151 ag: inactive; TEAD-YAP block: 96; MITF inh: inactive; FBW7 activator: inactive

What do the screens show for `COc1cccc(C(C[N+](=O)[O-])c2c[nH]c3ccccc23)c1OC` (stereo not given)?
GPR151 ag: inactive; TEAD-YAP block: inactive; MITF inh: inactive; FBW7 activator: inactive

What do the screens show for `Cc1ccc(N2C(=O)C3ON(c4ccccc4C)C(c4cccs4)C3C2=O)cc1` (stereo not given)?
GPR151 ag: inactive; TEAD-YAP block: inactive; MITF inh: inactive; FBW7 activator: inactive

Results for O=C(c1ccc([N+](=O)[O-])c(Cl)c1)N1CCN(Cc2ccc3c(c2)OCO3)CC1 ?
GPR151 ag: inactive; TEAD-YAP block: 51; MITF inh: inactive; FBW7 activator: inactive

What do the screens show for `c1ccc(N2CCN(c3nc(NCc4cccnc4)c4ncn(-c5ccsc5)c4n3)CC2)nc1`?
GPR151 ag: inactive; TEAD-YAP block: 51; MITF inh: inactive; FBW7 activator: inactive

Results for O=C(c1cc(-c2cccc(O)c2)on1)N1CCCCCC1 ?
GPR151 ag: inactive; TEAD-YAP block: inactive; MITF inh: inactive; FBW7 activator: inactive

What do the screens show for `O=C(Nc1nnc(-c2cccnc2)s1)c1ccc(Cl)cc1Cl`?
GPR151 ag: inactive; TEAD-YAP block: inactive; MITF inh: inactive; FBW7 activator: inactive

How did Cc1ccc(C)c(N(CC(=O)NCCSCc2ccccc2Cl)S(C)(=O)=O)c1 do in these assays?
GPR151 ag: inactive; TEAD-YAP block: inactive; MITF inh: inactive; FBW7 activator: inactive

What do the screens show for `Cc1ccc2nc(-c3ccccn3)[nH]c2c1`?
GPR151 ag: inactive; TEAD-YAP block: 64; MITF inh: inactive; FBW7 activator: inactive

Results for O=C(CSc1cccc[n+]1[O-])Nc1ccccc1 ?
GPR151 ag: inactive; TEAD-YAP block: inactive; MITF inh: inactive; FBW7 activator: inactive

What do the screens show for `c1ccc(-c2cnn3c(NCc4cccs4)ccnc23)cc1`?
GPR151 ag: inactive; TEAD-YAP block: inactive; MITF inh: inactive; FBW7 activator: inactive

What do the screens show for `CCC(=O)Nc1cc(C2CC2)nn1-c1nc(-c2ccccc2)cc(=O)[nH]1`?
GPR151 ag: inactive; TEAD-YAP block: inactive; MITF inh: inactive; FBW7 activator: 2.2

How did COC(=O)c1ccc2c(=O)n(Cc3ccc4c(c3)OCO4)c(SCC(=O)Nc3ccc(C)cc3)nc2c1 do in these assays?
GPR151 ag: inactive; TEAD-YAP block: inactive; MITF inh: inactive; FBW7 activator: inactive

What do the screens show for `O=[N+]([O-])CC(c1ccccc1)c1c[nH]c2ccccc12` (stereo not given)?
GPR151 ag: inactive; TEAD-YAP block: 46; MITF inh: inactive; FBW7 activator: inactive

What do the screens show for `CC1(C)C(=O)NCCN1C(=O)c1ccc(C(=O)c2ccccc2)cc1`?
GPR151 ag: inactive; TEAD-YAP block: 38.6; MITF inh: inactive; FBW7 activator: inactive

What do the screens show for `COc1ccc(OCCCNCCO)cc1`?
GPR151 ag: inactive; TEAD-YAP block: 41; MITF inh: inactive; FBW7 activator: inactive

Results for O=c1c(O)cc([C@H]2Oc3cc(O)cc(O)c3C[C@H]2O)cc2c([C@H]3Oc4cc(O)cc(O)c4C[C@@H]3O)cc(O)c(O)c12 ?
GPR151 ag: inactive; TEAD-YAP block: inactive; MITF inh: 76; FBW7 activator: inactive

Results for O=c1cc(-c2ccccc2)[nH]n1-c1nc2ccccc2[nH]1 ?
GPR151 ag: inactive; TEAD-YAP block: inactive; MITF inh: inactive; FBW7 activator: inactive

What do the screens show for `O=C(O)c1cc(S(=O)(=O)Nc2ccc(Cl)cc2F)ccc1Cl`?
GPR151 ag: inactive; TEAD-YAP block: inactive; MITF inh: inactive; FBW7 activator: inactive

What do the screens show for `Cc1c(NS(=O)(=O)c2ccc([N+](=O)[O-])cc2)c(=O)n(-c2ccccc2)n1C`?
GPR151 ag: inactive; TEAD-YAP block: inactive; MITF inh: inactive; FBW7 activator: 2.0

Results for Cc1cccc(Nc2ccc(NCCNC(=O)c3ccc(F)cc3)nn2)n1 ?
GPR151 ag: inactive; TEAD-YAP block: inactive; MITF inh: inactive; FBW7 activator: inactive
